# In PubChem BioAssay (EPA / NIEHS):
# Values joined by “and” are separate entries in the source; they are usually repeats but may differ in a detail not shown here. Identical values can stand only once. Some structures have more than one record in an assay (separate samples or runs), and their calls can disagree. Active and inactive are the calls of the source. How the source made its calls: active means hit-call score of the fitted dose curve at least 0.9, where 1 is the maximum; inactive means score below 0.9.
# Assay: CCTE_Mundy_HCI_hNP1_Casp3_7: CCTE's Caspase-Glo 3/7 Assay in human neuroprogenitor cells for Apoptosis, Mundy Lab (AID 2284240)
# Procedure: CCTE_Mundy_HCI_hNP1_Casp3_7 is a multiplexed, cell-based-readout assay that uses neural stem cells derived from a neuroepithelial cell lineage of WA09 embryonic cells with measurements taken at […] after chemical dosing in a microplate: 96-well plate.CCTE_Mundy_HCI_hNP1_Casp3_7 is one component of the CCTE_Mundy_HCI_hNP1_Casp3_7 assay. It measures apoptosis related to caspase activation using Luminescent Reporter.Data from the assay component CCTE_Mundy_HCI_hNP1_Casp3_7 was analyzed at the endpoint CCTE_Mundy_HCI_hNP1_Casp3_7_gain in the positive analysis fitting direction relative to DMSO as the negative control and baseline of activity. Using a type of viability reporter, gain -of-signal activity can be used to understand viability effects.
# Human neural progenitor cells (hNP1) were obtained as cryopreserved cells from ArunA Biomedical, Athens Georgia. Cells are plated on pre-coated poly-L-ornithine/laminin clear bottom and opaque 96 well plates (day 0). Plates are placed in a 37 °C, 5% CO2 incubator for 40 to 44 hours at which time plates are removed from the incubator and 10 uL of a freshly made chemical solution is added to each well. Apoptosis was measured based on detection of activated caspase-3/7 using the Caspase-Glo 3/7 assay kit (Promega). Twenty-four hours after chemical treatment, 50ul of Caspase-Glo 3/7 assay buffer was added to each well and the plate incubated for 30min at room temperature. Luminescence was then recorded in each well using a FLUOstar Optima plate reader.
Compound,AC50,outcome
Cc1ccc(-c2c(Cl)nc(C#N)n2S(=O)(=O)N(C)C)cc1,89.9 µM (active),–
CCOc1cc(Oc2ccc(C(F)(F)F)cc2Cl)ccc1[N+](=O)[O-],52.1 µM (active),–
N#Cc1nn(-c2c(Cl)cc(C(F)(F)F)cc2Cl)c(N)c1S(=O)C(F)(F)F (stereo not drawn),–,inactive
CN(C)C(=S)SSC(=S)N(C)C,87.3 µM (active),–
CNC(=O)ON=CC(C)(C)SC,–,inactive
CO/C=C(/C(=O)OC)c1ccccc1Oc1cc(Oc2ccccc2C#N)ncn1,–,inactive
CCCCC(CC)COC(=O)c1ccccc1C(=O)OCC(CC)CCCC (stereo not drawn),16.6 µM (active) and 11.1 µM (active),–
C=CCC1=C(C)C(OC(=O)C2C(C=C(C)C)C2(C)C)CC1=O (stereo not drawn),–,inactive
C=CCC1=C(C)[C@@H](OC(=O)[C@@H]2[C@@H](C=C(C)C)C2(C)C)CC1=O,–,inactive
CCCCOC(=O)c1ccccc1C(=O)OCCCC,–,inactive
CCCCNC(=O)n1c(NC(=O)OC)nc2ccccc21,7.6 µM (active),–
CC(C)(C)c1ccc(CSc2cnn(C(C)(C)C)c(=O)c2Cl)cc1,9.49 µM (active),–
COP(=S)(OC)Oc1nc(Cl)c(Cl)cc1Cl,–,inactive
COP(N)(=O)SC (stereo not drawn),–,inactive
CCOC(=O)CC(SP(=S)(OC)OC)C(=O)OCC (stereo not drawn),84.5 µM (active),inactive
C=CC1(C)OC(=O)N(c2cc(Cl)cc(Cl)c2)C1=O (stereo not drawn),–,inactive
COC(=O)N(OC)c1ccccc1COc1ccn(-c2ccc(Cl)cc2)n1,33.5 µM (active),–
